The structures appear in SMILES notation. Values joined by “and” are separate entries in the source; they are usually repeats but may differ in a detail not shown here. Equal entries are not always repeated. About 25,000 (6.9%) of roughly 360,000 compounds were called active. A call without a number means that no potency is given here. Roughly 9% stayed inconclusive and do not appear here. This is one part of a sample in which actives are shown more often than they occur. Calls come from the whole dose curve; as a rule, active = well fitted inhibition curve with a large enough effect; inconclusive = small, poorly fitted or top-dose-only effect; inactive = flat fitted curve, though single readings scatter.
Potency is the fitted concentration of half-maximal effect.

The target of the experiment is Luciferin 4-monooxygenase (Photinus pyralis) (UniProt P08659). Put plainly: qHTS profiling assay for firefly luciferase inhibitor/activator using purifed enzyme and Km concentrations of substrates (counterscreen for miR-21 project). Note: nearly all actives have a fitted effect of over 55% in size. The settings on record: purified FLuc, luminescence inhibition; series mostly up to 57.5 µM. Summed up: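 Purified P. pyralis luciferase (10nM final) with 10uM D-luciferin and 10uM ATP (Km levels) in 50mM Tris acetate pH 7.5, 10mM Mg acetate, 0.01% Tween-20, 0.05% BSA; qHTS 6-point titration, ~60 µM downward; luminescence read.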
Luciferin 4-monooxygenase (Photinus pyralis), sequence (P08659 whole entry, looked up): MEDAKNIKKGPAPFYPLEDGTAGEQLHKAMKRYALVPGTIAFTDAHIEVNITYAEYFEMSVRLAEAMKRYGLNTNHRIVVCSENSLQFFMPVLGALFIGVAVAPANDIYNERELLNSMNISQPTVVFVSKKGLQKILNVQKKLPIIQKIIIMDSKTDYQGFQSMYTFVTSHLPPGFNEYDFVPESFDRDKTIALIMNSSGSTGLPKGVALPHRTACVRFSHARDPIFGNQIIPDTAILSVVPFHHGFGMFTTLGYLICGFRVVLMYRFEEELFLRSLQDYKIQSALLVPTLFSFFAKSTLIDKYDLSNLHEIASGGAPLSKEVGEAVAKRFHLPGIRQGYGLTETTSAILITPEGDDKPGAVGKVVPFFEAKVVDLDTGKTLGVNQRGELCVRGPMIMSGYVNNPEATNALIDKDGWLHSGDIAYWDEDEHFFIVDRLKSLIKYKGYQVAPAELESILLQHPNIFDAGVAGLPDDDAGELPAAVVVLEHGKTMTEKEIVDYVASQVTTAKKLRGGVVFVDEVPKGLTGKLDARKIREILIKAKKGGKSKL
`COc1cccc(NC(=O)c2ccc(Cn3cc([N+](=O)[O-])cn3)o2)c1`: the Potency entry was “inactive”.
Under `COc1ccc(N2CCN(C(=O)COc3ccc4c(C)cc(=O)oc4c3)CC2)cc1` stands “inactive”.
The value for `COc1ccc(Cc2nc3ccc(C(=O)NCc4ccccc4C)cc3o2)cc1` was “inactive”; that for `CCS(=O)(=O)c1ccc(O)c(NC(=O)COc2ccc(Cl)cc2)c1` was 16.9 µM (active).
Under `O=C(Nc1cccc([N+](=O)[O-])c1)c1ccc2c(c1)OCO2` stands 19 µM (active); under `CC1(NC(=O)CCS(=O)(=O)c2ccc(Cl)cc2)CCS(=O)(=O)C1` (stereo not given), “inactive”; under `CCOC(=O)[C@H]1[C@H]2COc3cc(OC)ccc3[C@@H]2N2C(=O)N(c3ccc(Br)cc3)C(=O)[C@@]12C`, “inactive”.
For the molecule `CCOC(=O)c1ccccc1NC(=O)c1sc2nc(-c3ccc(F)cc3)cn2c1C`, the Potency entry is “inactive”.
Under `O=C(CSc1nnc(-c2ccc(NS(=O)(=O)c3ccccc3)cc2)o1)NCC1CCCO1` (stereo not given) stands “inactive”.
Under `CCCCn1c(N)c(N(CCC(C)C)C(=O)COC(=O)c2ccc(CC)cc2)c(=O)[nH]c1=O` stands “inactive”.
The value for `COc1cc(C(=O)NCC(c2ccc(Cl)cc2)N2CCOCC2)cc(OC)c1OC` (stereo not given) was “inactive”; that for `O=C(O)COc1ccc(-c2nccc(-c3cccs3)n2)cc1` was 1.51 µM (active).
Consider `Nc1ncc(-c2cc3ccccc3oc2=O)s1`, for which the Potency is 6.01 µM (active).
Regarding `CC1CCCCN1S(=O)(=O)c1ccc(F)c(C(=O)Nc2ccccc2C(F)(F)F)c1` (stereo not given), the Potency entry was “inactive”.
The value for `COc1ccc(C(=O)NC2CC(C)(C)Cc3c2cnn3-c2ccccc2)c(OC)c1` (stereo not given) was “inactive”; that for `CCn1c(SCC(=O)c2ccc(Cl)s2)nnc1-c1cccs1` was 16.9 µM (active); that for `O=C(CSc1nc2ccccc2nc1Cc1ccccc1)N1CCCCC1` was “inactive”.
The value for `CN(Cc1cnccn1)C(=O)c1cc(COc2cccc(C(F)(F)F)c2)on1` was “inactive”.
Under `COc1cccc(CNC(=O)Cc2csc(Nc3nc(=S)[nH]c4ccccc34)n2)c1` stands “inactive”; under `COCCCNC(=S)N(CCN(C)C)Cc1cc2cc3c(cc2[nH]c1=O)OCCO3`, “inactive”.
Take `O=S(=O)(NCCCN1CCOCC1)c1ccc(F)c(Cl)c1`: the Potency result was “inactive”.
Turning to `COc1ccc(C(=O)C2CCCN(C(=O)c3cc(C)on3)C2)cc1F` (stereo not given), the Potency result is “inactive”.
The value for `Nc1c(N(CCCO)C(=O)C2CCCC2)c(=O)[nH]c(=O)n1Cc1ccccc1` was “inactive”; that for `Cc1ccc(Nc2ccc3cc(S(=O)(=O)N4CCCCC4)ccc3n2)cc1F` was “inactive”.
Under `C=C(C)C(=O)Nc1cccc(C(C)=O)c1` stands “inactive”; under `CCOc1ccccc1/C=N/NC(=O)CNC(=O)COc1ccccc1`, “inactive”.
Under `CSc1ccc(/C=C/C(=O)NC23CC4CC(CC(C4)C2)C3)cc1` stands 13.5 µM (active).
Take `CC(C)(C)OC(=O)N1CCC(c2c(C(=O)NCc3ccccn3)cnn2-c2ccc(F)cc2)CC1`: the Potency result is “inactive”.
The value for `Cc1ccc(S(=O)(=O)c2cn(Cc3ccccc3)c3cc(N4CCCC4)c(F)cc3c2=O)c(C)c1` was “inactive”; that for `Cc1ccc(/C(N)=N/OC(=O)COc2ccc(Cl)c(C)c2)cc1` was “inactive”.
Under `O=C(N/N=C/c1ccc2c(c1)OCO2)c1ccc(Cn2cc([N+](=O)[O-])cn2)o1` stands 6.75 µM (active); under `Cc1cc(C)c(/C=C/c2onc(C)c2S(=O)(=O)N2CCC(C(=O)Nc3ccc(Cl)cc3C)CC2)c(C)c1`, “inactive”; under `Cc1nc(SCC(=O)N2CCN(c3ccccc3)CC2)[nH]c(=O)c1C`, “inactive”.
Regarding `NS(=O)(=O)c1ccc(NC(=O)/C=C/c2ccccc2Cl)cc1`, the Potency entry is “inactive”.
The value for `Clc1ccc(N/N=C/c2cccs2)nn1` was “inactive”; that for `CCOc1ccc(CCNC(=O)c2csc3c2CCCCC3)cc1` was “inactive”.
Turning to `CCNCCC(=O)N1c2ccccc2Sc2ccc(NC(=O)OCC)cc21`, the Potency result is “inactive”.
Under `Cc1cc(C(=O)OCC(=O)Nc2nnc(C(C)C)s2)c2ccccc2n1` stands “inactive”; under `COc1ccc(C)cc1Nc1nc(-c2c(C)[nH]c3ccccc23)cs1`, 13.5 µM (active); under `Cc1cnc(CN(C)C(=O)C2CCC(=O)N(CCc3cccc(F)c3)C2)[nH]1` (stereo not given), “inactive”.
For the molecule `CC(=O)c1nn(-c2cccc(Br)c2)cc1C(=O)c1cccc2ccccc12`, the Potency entry was “inactive”.
The value for `COc1ccc(-c2cc(-c3ccc(F)cc3)nc3c2COc2ccccc2-3)cc1` was “inactive”; that for `O=C(Nc1ccn(Cc2ccccc2)n1)c1cccc(F)c1` was 4.78 µM (active); that for `COC(=O)c1scc(-c2ccccc2)c1S(=O)(=O)Nc1ccccc1` was “inactive”.
Under `COc1ccc(CN2CCN(C(=O)c3cc(C4CC4)nn3-c3ccccc3)CC2)cc1F` stands “inactive”; under `Cc1cc(F)ccc1NS(=O)(=O)c1ccc(-n2cccn2)cc1`, “inactive”.
The value for `CSc1ccc(C2c3c(oc4ccccc4c3=O)C(=O)N2CCCN2CCOCC2)cc1` (stereo not given) was “inactive”.
On to `Cc1nn(-c2ccccc2)c(CC(C)(C)C(=O)O)c1C(=O)O`, for which the Potency entry was “inactive”.
Take `CC(C)Cc1cc(C(=O)Nc2cc(Br)ccc2O)no1`: the Potency is 12 µM (active).
Consider `Cc1ccc(C(=O)Nc2ccc(C(=O)O)cc2)cc1S(=O)(=O)Nc1ccccc1`, for which the Potency entry is “inactive”.
With `COc1ccc(-c2cc3ncccc3cn2)cc1`, the Potency is 5.36 µM (active).
Under `CCN(CC)CCNC(=O)Cn1ncc2c3ccccc3n(Cc3ccccc3C)c2c1=O` stands “inactive”.
In the case of `COc1ccccc1Nc1nc(N)nc(N)c1S(=O)(=O)c1ccccc1`, the Potency entry is “inactive”.
On to `COC(=O)c1c(NC(=O)CCCOc2ccccc2)sc2c1CCC(C)C2` (stereo not given), for which the Potency entry is “inactive”.
The value for `CCOC(=O)C1(Cc2ccccc2C)CCCN(C(=O)CCc2c(C)noc2C)C1` (stereo not given) was “inactive”; that for `Cc1noc(C)c1COc1ccc2ccc(=O)oc2c1` was “inactive”.
The value for `CCc1ccccc1NC(=O)CN(C)C(=O)c1cc(C2CC2)nn1-c1ccccc1` was “inactive”; that for `CCOC(=O)N1CCN(C(=O)COC(=O)c2cccc(S(C)(=O)=O)c2)CC1` was “inactive”.
Under `O=C(C1CCCN(S(=O)(=O)c2cccc3nonc23)C1)N1CCN(c2ccccc2F)CC1` (stereo not given) stands “inactive”.
Consider `Brc1ccc(-c2noc(-c3ccccc3)n2)o1`, for which the Potency is 2.13 µM (active) and 1.35 µM (active).
Under `Cc1ccc(F)cc1NC(=O)c1ccc2c(c1)OCO2` stands “inactive”; under `Cc1nc(C)c2c(c1C(F)(F)F)-c1ccccc1C2(F)F`, “inactive”; under `COc1cccc(CNC(=O)C(NS(=O)(=O)c2ccc3nc(C)sc3c2)C(C)C)c1` (stereo not given), “inactive”.
Under `O=C(COc1ccccc1Cl)Nc1ccccc1C(=O)NC1CC1` stands “inactive”; under `CCCOc1cccc(C(=O)Nc2cccc(NC(=O)c3ccc(C(C)(C)C)cc3)c2)c1`, 1.69 µM (active).
Regarding `Cc1ccc(C)c(S(=O)(=O)c2nnn3c2nc(N2CCOCC2)c2sccc23)c1`, the Potency result was “inactive”.
Turning to `CN1CCNC(=O)C1CC(=O)N1CC=C(c2ccc(F)cc2)CC1` (stereo not given), the Potency result is “inactive”.
Under `Fc1ccc(COc2ccc(-c3nnco3)cc2)cc1` stands 13.5 µM (active); under `CCN1CCN(c2ncc3c(n2)CC(c2ccccc2O)CC3=O)CC1` (stereo not given), “inactive”.
As to `COc1cc(/C=C(/NC(=O)c2ccc(Cl)cc2Cl)C(=O)O)cc(OC)c1OC`, the Potency entry is “inactive”.
For `COc1ccc(C2C(=O)N(C3CCCCCC3)CC(=O)N2CCc2ccc(Cl)cc2)cc1OC` (stereo not given), the Potency entry is “inactive”.
Under `COCCNC(=O)c1ccc2c(c1)N=C(C)c1cc(C)ccc1S2` stands “inactive”.
Under `O=C(NCc1ccc(Cl)cc1)c1ccc2c(c1)nnn2C1CCCC1` stands “inactive”; under `O=C(NCc1cccs1)C1CCN(S(=O)(=O)c2ccc3c(c2)OCCO3)CC1`, “inactive”.
Take `CCC(=O)Nc1ccc(C(=O)Nc2cccc(OC)c2)cc1`: the Potency was 23.9 µM (active).
The value for `Cc1nnc(NCc2ccccc2)c2c1nnn2Cc1ccc(F)cc1` was “inactive”; that for `CC(=O)c1ccc(OCCCC(=O)Nc2ccc(C)c(S(=O)(=O)N3CCOCC3)c2)cc1` was “inactive”; that for `O=C(NCCC1=CCCCC1)c1ccc2c(c1)N(Cc1ccccc1F)C(=O)c1ccccc1S2(=O)=O` was “inactive”.
The value for `CCCn1c(=O)c(-c2ccccc2)c(O)c2ccccc21` was “inactive”; that for `O=C1/C(=C/c2cccs2)CCC1C1CCCC1` (stereo not given) was 3.38 µM (active).
Under `CC(C)(C)Nc1c(-c2cccs2)nc2ccccn12` stands “inactive”; under `CC(C)CC(=O)NC(=S)NNC(=O)c1cccc([N+](=O)[O-])c1`, “inactive”; under `CCCCc1ccc(NS(=O)(=O)c2cccc(C(=O)N3CCCN(C)CC3)c2)cc1`, “inactive”.
With `Cc1cccc(N(C(=O)Cc2cccs2)C(C(=O)NCc2ccco2)c2ccncc2)c1` (stereo not given), the Potency entry was “inactive”.
Under `CCOc1cc(/C=C(/C#N)c2ccc(Cl)cc2)cc(Cl)c1OCC(=O)O` stands 3.79 µM (active).
The value for `Cc1cc(C)cc(NC(=O)c2cnc3sc(N4CCCC4)nn3c2=O)c1` was “inactive”; that for `CS(=O)(=O)Nc1ccccc1C(=O)OCC(=O)NC1CC1` was “inactive”; that for `Cc1cccc(NC(=O)Cn2nc(-c3ccc(Cl)cc3)c3ccccc3c2=O)c1` was “inactive”.
As for `CCN(CC)c1ccc(NC(=O)Cn2nc3c(cc2=O)CCCC3)c(C)c1`, the Potency result was “inactive”.
The value for `CCOC(=O)c1c(Cc2ccc(Cl)cc2)c[nH]c1C` was 19 µM (active).
Under `O=C(COC(=O)Cn1[nH]c(=O)c2ccccc2c1=O)Nc1ncc(Cl)cc1Cl` stands “inactive”.
With `Cc1ccc(CN2CCCn3nc(C(=O)NCc4ccccc4Cl)cc3C2=O)cc1`, the Potency entry is “inactive”.
Under `O=C(O)COCC(=O)NCc1csc2ccc(Cl)cc12` stands “inactive”; under `COc1cc(C(C)=O)ccc1OC(=O)CN1C(=O)c2ccccc2C1=O`, “inactive”; under `O=c1c2cc(-c3ccccc3)sc2nc2n1N=C(c1cccs1)CS2`, 0.601 µM (active).
Under `CN(Cc1ccccc1)C(=O)c1cn(C)c2ccc(S(=O)(=O)N(C)C3CCCCC3)cc2c1=O` stands “inactive”; under `Cc1ccccc1OCC(=O)Nc1c(C(=O)Nc2ccccc2F)oc2ccccc12`, “inactive”.
With `COc1ccc(NC(=O)C2C3CCC(O3)C2C(=O)O)cc1OC` (stereo not given), the Potency result was “inactive”.
Under `Cc1cccc(NC(=O)/C(=C\c2ccco2)NC(=O)c2ccccc2)c1` stands “inactive”; under `CCOC(=O)c1c(C)[nH]c(C)c1S(=O)(=O)N(C)CC(=O)N1CCN(c2ccccc2)CC1`, “inactive”.
Under `O=C(Nc1nnc(CCc2ccccc2)s1)C1CCCO1` (stereo not given) stands “inactive”; under `O=C(Nc1ccccc1Br)c1cc(CN2CCCC2)on1`, “inactive”.
The value for `Brc1cc(Br)c(Oc2cc(Br)c(Br)cc2Br)cc1Br` was “inactive”.
Regarding `c1ccc(CN=C2Nc3ccccc3CS2)nc1`, the Potency is 12 µM (active).
The value for `COc1ccc(C)cc1NC(=O)c1cc(-c2ccccc2)nc2c1cnn2C(C)C` was “inactive”.

Values taken from PubChem BioAssay AID588342 (National Center for Advancing Translational Sciences (NCATS), 2011).
